This note sets out measurements from PubChem BioAssay (NCATS).

In assay [1] the target is Lysosomal acid glucosylceramidase (Homo sapiens) (UniProt P04062). Nature of the assay: Glucocerebrosidase-p2 (AID 348; in the data active = potency below about 10 µM; also: potency is read from the fitted curve at half-maximal effect). The note with it: purified GBA, blue fluorogenic substrate, 40 min. The essentials: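 Normal human glucocerebrosidase (0.2 nM) with blue fluorogenic substrate (80 uM final) in citrate/phosphate pH 5.9 with 10mM sodium taurocholate, 0.01% tween-20; 40 min RT, NaOH/glycine stop; fluorescence Ex 365/Em 440; AC50 from a titration from 0.6 nM upwards.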

For assay [2], the target named is Cytochrome P450 1A2 (Homo sapiens) (UniProt P05177). As to the kind of experiment: p450-cyp1a2 (AID 410; calls by dose curve; also: potency is read from the fitted curve at half-maximal effect). The conditions noted are these: recombinant CYP1A2, luciferin-ME demethylation, luminescence; series mostly up to 11.4 µM. The method, boiled down:
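Luminescent demethylation readout: Luciferin-ME (100uM, equal to Km) turned over by 20nM CYP1A2 for 60 min at room temperature after NADPH regeneration addition, following 10 min compound preincubation. Normalization used 57 uM furafylline as full inhibition.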

Assay [3] in a line: Stat Signaling Pathway (AID 446).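 Also: ME-180 cervical cancer cells given 40 pM IL-6 alongside compound; SIE-controlled beta-lactamase reporter measured as 460/530 nm FRET emission ratio; % is scaled to controls: 0 for no effect and ±100 for the full control effect.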 The note with it: ME-180 (cervical carcinoma) SIE beta-lactamase reporter, IL-6 stimulated, 5 h; at 7.69 µM (top of the series) unless noted. The essentials: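 Overnight-plated ME-180 cells bearing a STAT Inducible Element beta-lactamase reporter; 5 h co-exposure to compound and 40 pM IL-6; values normalized to 300 pM IL-6 and 125 nM JAK inhibitor controls.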
The target of assay [4] is Glucocorticoid receptor (Homo sapiens) (UniProt P04150). As to the kind of experiment: GR-GFP Redistribution (AID 450;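 active = compounds whose dose series gives a full or clear partial fitted curve of increased nuclear translocation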; also: potency is read from the fitted curve at half-maximal effect). The conditions noted are these: U2OS GR-GFP nuclear translocation, laser cytometry, 2 h.
For assay [5] the target is unchanged. As to the kind of experiment: GR-EFC Redistribution (AID 451; calls by dose curve; also: potency is read from the fitted curve at half-maximal effect). The conditions noted are these: CHO-K1 GR-EFC translocation, beta-gal luminescence, 2 h. The essentials: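 CHO-K1 cells stably expressing nuclear-localized β-gal enzyme acceptor and GR fused C-terminally to the enzyme donor fragment; ligand-driven nuclear translocation restores β-gal by complementation. Compounds titrated up to 46 uM final, 2 h at 37 °C; luminescence read.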

Assay [6] concerns the target Mitogen-activated protein kinase 10 (Mus musculus) (UniProt Q61831). Nature of the assay: JNK3 AlphaScreen Assay (AID 530).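 Also: kinase came from lysate of stimulated human HepG2 cells; % is scaled to controls: 0 for no effect and ±100 for the full control effect.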 The conditions noted are these: JNK3 lysate, c-Jun phosphorylation; series mostly up to 11.4 µM. The method, boiled down: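 Phosphorylation of biotinylated GST-cJun(1-79) at Ser73 is measured by AlphaScreen proximity luminescence. Enzyme is JNK3 in HepG2 lysates activated with interleukin-1beta and tumor necrosis factor alpha; ATP is 10 uM final.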
(In general: Bead proximity is the source of the signal in Alpha formats.)

For assay [7], the target named is 3',5'-cyclic-AMP phosphodiesterase 4B (Homo sapiens) (UniProt Q07343). As to the kind of experiment: qHTS Assay for Inhibitors of PDE-IV (AID 607; active = well fitted activation curve with a large enough effect in the main read-out, with a control signal flat, not every such curve was filed as active; also: % of control where 0% means no effect). The note with it: HEK293 ACTOne CNG channel cells, membrane potential fluorescence; series mostly up to 22.9 µM. The method, boiled down: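 Live HEK293 cells with a modified cyclic nucleotide-gated (CNG) channel report intracellular cAMP via membrane-potential dye fluorescence (ex 535/em 590 nm). Endogenous PDE-IV was targeted. Compounds were tested at up to 22.9 uM final; RO 20-1724 100 uM served as control.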
On the technique in general: Quantitative high-throughput screening tests each substance at several concentrations.

In assay [8] the target is Cytochrome P450 3A4 (Homo sapiens) (UniProt P08684). As to the kind of experiment: qHTS Assay for Activators of Cytochrome P450 3A4 (AID 885; active = well fitted curve in the direction sought with a large enough effect; an effect the other way counts as inactive or inconclusive; also: nearly all actives have a fitted effect of over 65% in size). The note with it: recombinant CYP3A4, Luciferin-PPXE luminescence, 60 min; series mostly up to 11.4 µM. The method, boiled down: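 Using 20nM recombinant human CYP3A4 in potassium phosphate (200mM), substrate Luciferin-PPXE at 25uM, luminescent luciferin detection followed a 60-min RT NADPH reaction; data scaled to 57 uM ketoconazole.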

The target of assay [9] is Cytochrome P450 2C19 (Homo sapiens) (UniProt P33261). Nature of the assay: qHTS Assay for Inhibitors and Substrates of Cytochrome P450 2C19 (AID 899; active = well fitted curve in the direction sought with a large enough effect; an effect the other way counts as inactive or inconclusive; also: potency is read from the fitted curve at half-maximal effect; nearly all actives have a fitted effect of over 60% in size). The conditions noted are these: recombinant CYP2C19, luciferin-H EGE luminescence; series mostly up to 11.4 µM. The method, boiled down:
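In 50mM KPO4, the reaction held 5nM enzyme and KM-level (10uM) Luciferin-H EGE; it ran 60 min at 37C after NADPH regeneration and a 10 min compound preincubation. Luminescence values were scaled to 57uM ketoconazole as complete inhibition.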

Assay [10] in a line: NFAT Signaling Pathway (AID 444).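 Also: carbachol stimulus at about its EC50 of 1 µM final; % is scaled to controls: 0 for no effect and ±100 for the full control effect.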 The note with it: Jurkat NFAT-bla M1, carbachol, beta-lactamase ratio, 5 h; at 7.69 µM (top of the series) unless noted. The essentials:
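Jurkat cells carrying an NFAT-driven β-lactamase reporter and co-transfected muscarinic M1 receptor were treated with compound plus carbachol (1 uM final, an EC50 level) for 5 h at 37 °C. CCF4 loading followed for 1 h at RT; 460/530 nm ratio gave %activity.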

The target in assay [11] is Cytochrome P450 3A4 (Homo sapiens) (UniProt P08684). As to the kind of experiment: qHTS Assay for Inhibitors and Substrates of Cytochrome P450 3A4 (AID 884; active = well fitted curve in the direction sought with a large enough effect; an effect the other way counts as inactive or inconclusive; also: potency is read from the fitted curve at half-maximal effect; nearly all actives have a fitted effect of over 50% in size). The conditions noted are these: recombinant CYP3A4, Luciferin-PPXE luminescence; series mostly up to 57.1 µM. The essentials: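 Luminescent readout of luciferin produced by CYP3A4 (20 nM) dealkylation of Luciferin-PPXE, 25 uM (its KM). NADPH-driven reaction ran 60 min at RT after 10 min compound preincubation; data scaled to 57 uM ketoconazole as 100% inhibition.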

Molecules are shown by their SMILES. Values without a mark were called inactive. Records with an inconclusive call do not appear. The source made the active and inactive calls. Unless noted, calls follow the shape of the dose curve; as a rule, active = well fitted curve in either direction with a large enough effect (not every such curve was filed as active); inconclusive = small, poorly fitted or top-dose-only effect, or another doubt; inactive = flat fitted curve, though single readings scatter.

Cytochrome P450 3A4 (Homo sapiens), sequence (P08684 whole entry, looked up): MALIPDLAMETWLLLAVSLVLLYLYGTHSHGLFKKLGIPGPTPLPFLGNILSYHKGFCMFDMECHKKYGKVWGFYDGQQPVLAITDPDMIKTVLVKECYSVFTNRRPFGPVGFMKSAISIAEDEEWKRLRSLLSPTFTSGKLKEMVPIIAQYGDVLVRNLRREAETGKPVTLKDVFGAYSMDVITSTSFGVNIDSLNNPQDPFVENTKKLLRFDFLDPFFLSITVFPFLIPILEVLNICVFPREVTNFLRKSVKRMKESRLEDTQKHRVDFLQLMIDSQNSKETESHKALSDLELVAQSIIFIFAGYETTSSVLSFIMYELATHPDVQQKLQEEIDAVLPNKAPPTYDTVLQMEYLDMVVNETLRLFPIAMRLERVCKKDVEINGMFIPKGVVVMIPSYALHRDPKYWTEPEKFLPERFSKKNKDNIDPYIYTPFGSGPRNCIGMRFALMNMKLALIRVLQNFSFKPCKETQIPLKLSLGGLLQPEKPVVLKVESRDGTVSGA
Cytochrome P450 1A2 (Homo sapiens), sequence (P05177 whole entry, looked up): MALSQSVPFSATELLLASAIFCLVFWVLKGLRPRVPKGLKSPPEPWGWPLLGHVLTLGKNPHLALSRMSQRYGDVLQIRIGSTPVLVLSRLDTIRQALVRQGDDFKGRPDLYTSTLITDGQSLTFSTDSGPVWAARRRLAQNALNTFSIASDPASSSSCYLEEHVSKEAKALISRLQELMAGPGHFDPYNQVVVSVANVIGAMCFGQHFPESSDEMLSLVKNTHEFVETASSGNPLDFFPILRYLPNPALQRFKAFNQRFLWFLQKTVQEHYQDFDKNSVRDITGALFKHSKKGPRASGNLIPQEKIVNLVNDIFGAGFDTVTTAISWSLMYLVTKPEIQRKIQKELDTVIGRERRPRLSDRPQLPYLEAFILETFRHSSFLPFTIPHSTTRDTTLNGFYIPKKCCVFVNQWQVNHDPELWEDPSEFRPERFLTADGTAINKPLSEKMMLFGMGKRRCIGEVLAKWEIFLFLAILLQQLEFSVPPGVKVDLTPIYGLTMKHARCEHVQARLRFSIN
Glucocorticoid receptor (Homo sapiens), sequence (P04150 whole entry, looked up, the tested form may be a part): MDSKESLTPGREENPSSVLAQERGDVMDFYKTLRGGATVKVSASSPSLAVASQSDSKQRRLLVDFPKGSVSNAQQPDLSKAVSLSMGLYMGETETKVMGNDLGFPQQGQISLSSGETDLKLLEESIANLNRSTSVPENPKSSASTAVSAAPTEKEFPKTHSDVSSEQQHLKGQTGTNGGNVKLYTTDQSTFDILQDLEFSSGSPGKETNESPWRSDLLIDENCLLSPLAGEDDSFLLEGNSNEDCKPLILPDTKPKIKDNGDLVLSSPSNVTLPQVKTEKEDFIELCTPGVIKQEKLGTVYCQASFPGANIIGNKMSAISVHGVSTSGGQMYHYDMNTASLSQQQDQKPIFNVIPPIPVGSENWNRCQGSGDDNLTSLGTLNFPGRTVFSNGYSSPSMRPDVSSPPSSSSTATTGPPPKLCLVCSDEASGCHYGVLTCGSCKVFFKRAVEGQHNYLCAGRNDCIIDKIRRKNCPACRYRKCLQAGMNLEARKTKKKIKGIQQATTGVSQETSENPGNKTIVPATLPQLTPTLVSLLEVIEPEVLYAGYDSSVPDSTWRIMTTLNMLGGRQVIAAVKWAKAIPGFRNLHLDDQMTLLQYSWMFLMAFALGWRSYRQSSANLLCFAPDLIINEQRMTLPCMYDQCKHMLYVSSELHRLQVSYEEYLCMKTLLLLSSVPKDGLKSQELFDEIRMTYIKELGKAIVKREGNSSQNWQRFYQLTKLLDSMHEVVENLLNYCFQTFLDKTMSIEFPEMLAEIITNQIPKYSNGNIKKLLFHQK
Lysosomal acid glucosylceramidase (Homo sapiens), sequence (P04062 whole entry, looked up): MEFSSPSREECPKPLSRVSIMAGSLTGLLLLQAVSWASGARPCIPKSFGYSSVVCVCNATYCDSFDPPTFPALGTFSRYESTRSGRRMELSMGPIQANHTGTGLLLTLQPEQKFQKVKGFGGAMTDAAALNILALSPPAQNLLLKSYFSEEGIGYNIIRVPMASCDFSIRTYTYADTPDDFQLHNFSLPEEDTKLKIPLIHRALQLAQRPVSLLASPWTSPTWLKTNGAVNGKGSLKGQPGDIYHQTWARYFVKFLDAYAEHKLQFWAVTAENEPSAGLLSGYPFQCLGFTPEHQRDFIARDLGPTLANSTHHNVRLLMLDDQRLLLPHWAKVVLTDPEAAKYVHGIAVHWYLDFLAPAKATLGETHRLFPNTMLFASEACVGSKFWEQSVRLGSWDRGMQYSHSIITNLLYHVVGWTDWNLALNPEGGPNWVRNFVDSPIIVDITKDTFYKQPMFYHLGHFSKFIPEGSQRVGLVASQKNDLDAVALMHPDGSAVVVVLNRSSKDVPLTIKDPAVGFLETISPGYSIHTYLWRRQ
Cytochrome P450 2C19 (Homo sapiens), sequence (P33261 whole entry, looked up): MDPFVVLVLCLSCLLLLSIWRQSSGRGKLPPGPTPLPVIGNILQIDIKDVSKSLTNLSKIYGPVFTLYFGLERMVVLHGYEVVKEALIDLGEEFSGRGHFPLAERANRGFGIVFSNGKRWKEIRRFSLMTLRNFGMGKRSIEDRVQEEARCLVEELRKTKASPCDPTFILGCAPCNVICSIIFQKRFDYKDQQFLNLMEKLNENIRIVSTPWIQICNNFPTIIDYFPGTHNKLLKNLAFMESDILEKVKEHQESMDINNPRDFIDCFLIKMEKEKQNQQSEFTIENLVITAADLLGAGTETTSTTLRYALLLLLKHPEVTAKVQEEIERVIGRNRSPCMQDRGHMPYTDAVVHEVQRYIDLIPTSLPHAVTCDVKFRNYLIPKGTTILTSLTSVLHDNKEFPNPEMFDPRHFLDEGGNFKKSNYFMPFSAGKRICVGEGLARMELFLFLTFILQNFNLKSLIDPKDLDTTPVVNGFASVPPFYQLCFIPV
3',5'-cyclic-AMP phosphodiesterase 4B (Homo sapiens), sequence (Q07343 whole entry, looked up): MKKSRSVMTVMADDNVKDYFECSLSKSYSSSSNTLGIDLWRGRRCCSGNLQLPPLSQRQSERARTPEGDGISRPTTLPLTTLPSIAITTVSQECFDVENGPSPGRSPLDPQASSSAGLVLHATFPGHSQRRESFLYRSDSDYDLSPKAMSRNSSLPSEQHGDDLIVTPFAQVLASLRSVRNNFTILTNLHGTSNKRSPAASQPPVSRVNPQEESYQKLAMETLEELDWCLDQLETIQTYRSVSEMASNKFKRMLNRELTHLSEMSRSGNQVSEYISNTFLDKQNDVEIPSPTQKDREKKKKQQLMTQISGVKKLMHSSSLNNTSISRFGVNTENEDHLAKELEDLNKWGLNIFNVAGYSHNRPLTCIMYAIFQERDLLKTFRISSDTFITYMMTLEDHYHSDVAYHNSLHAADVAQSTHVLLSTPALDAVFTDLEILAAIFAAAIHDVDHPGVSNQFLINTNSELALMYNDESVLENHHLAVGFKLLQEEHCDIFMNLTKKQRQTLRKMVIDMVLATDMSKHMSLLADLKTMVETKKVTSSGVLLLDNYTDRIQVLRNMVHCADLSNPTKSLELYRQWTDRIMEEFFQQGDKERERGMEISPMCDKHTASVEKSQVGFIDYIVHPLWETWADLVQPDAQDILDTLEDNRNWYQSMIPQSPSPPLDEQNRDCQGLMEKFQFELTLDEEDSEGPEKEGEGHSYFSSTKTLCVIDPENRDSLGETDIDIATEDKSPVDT

On to `O=C1C(Cl)=C(Sc2nnc3c4ccccc4c4ccccc4c3n2)C(=O)c2ccccc21`, for which the Potency in assay [1] is above 11.4 µM; in [2] it was 0.398 µM (active); in [4] it was above 46 µM; in assay [5], above 9.22 µM; in assay [9], 1.58 µM (active). Further, in assay [3], the activity, negative = inhibition was -24.6%. For the same compound, the Potency result in [6], in [7] and in assay [8] was “inactive” each time.
Turning to `COCCn1c(=O)c(CCc2ccccc2)nc2cnc(Oc3cccc(Cl)c3)nc21`, the Potency in assay [1] is above 11.4 µM; in assay [2], 3.98 µM (active); in assay [4], above 9.22 µM; in assay [5], above 46 µM; in assay [11], 0.794 µM (active). The activity change, negative = inhibition in [10] was -14.7%. In assay [3], the activity, negative = inhibition is -17.3%. Besides, the Potency entry in assay [8] was “inactive”.
`COc1ccc(Oc2ncc3nc(CCc4ccccc4)c(=O)n(C4CC4)c3n2)cc1`: the Potency in assay [1] is above 11.4 µM; in [2], 12.6 µM (active); in assay [4], above 9.22 µM; in assay [5] it was above 46 µM; in assay [9] it was 1.58 µM (active). Further, the activity change, negative = inhibition in [10] was 5.02%. The activity, negative = inhibition in assay [3] was -0.549%. Also, the Potency result in assay [6] and in assay [8] was “inactive” in each case.
